# Where “and” joins values, the source holds several entries; their conditions need not be identical. Equal values may be shown once. Inconclusive results are not listed. Where a call stands in place of a potency, no number is given. Some structures have more than one record in an assay (separate samples or runs), and their calls can disagree. A number with no mark means an inactive call. Calls of active or inactive are those of the source. Calls follow the shape of the dose curve; as a rule, active = well fitted curve in the direction sought with a large enough effect; inconclusive = small, poorly fitted or top-dose-only effect, or another doubt; inactive = no such curve, though single readings can be large; an effect the other way counts as inactive or inconclusive.
# Assays:
# [1] = tested on: HEK293; assay: Cytotoxic Profiling of Annotated Libraries Using Quantitative High-Throughput Screening (AID 1296008); settings: Five cell lines viability, CellTiter-Glo ATP luminescence, 48-72 h; max response: hits give low values; also: nearly all actives have a fitted effect of over 60% in size; also: potency is read from the fitted curve at half-maximal effect
# Procedure, shortened: (§1)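 Cytotoxicity was measured as CellTiter-Glo ATP luminescence, read after 10 min at room temperature. Compound treatment of the cells lasted 48 or 72 hr at 37 degrees Celsius in a qHTS format.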
# [2] = tested on: HaCat; assay: as above; settings: Five cell lines viability, CellTiter-Glo ATP luminescence, 48-72 h; max response: hits give low values
# Procedure, shortened: as §1
# [3] = tested on: KB-3-1; assay: as above; settings: Five cell lines viability, CellTiter-Glo ATP luminescence, 48-72 h; max response: hits give low values
# Procedure, shortened: as §1
# [4] = tested on: NIH3T3; assay: as above; settings: Five cell lines viability, CellTiter-Glo ATP luminescence, 48-72 h; max response: hits give low values
# Procedure, shortened: as §1
# [5] = tested on: HACAT; assay: qHTS assay to identify novel small-molecules to repurpose for Merkel cell carcinoma treatment (AID 1296009); settings: MCC and control cell lines, CellTiter-Glo viability, 72 h; series mostly up to 44.8 µM; also: nearly all actives have a fitted effect of over 60% in size; also: potency is read from the fitted curve at half-maximal effect
# Procedure, shortened: (§2)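 Cell viability measured by CellTiter-Glo following 72 hr compound treatment at 37 degree celsius, with NPC and MIPE libraries tested in 8- and 11-point concentration series.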
# [6] = tested on: MCC-13; assay: as above; settings: MCC and control cell lines, CellTiter-Glo viability, 72 h; series mostly up to 46 µM
# Procedure, shortened: as §2
# [7] = tested on: MCC-26; assay: as above; settings: MCC and control cell lines, CellTiter-Glo viability, 72 h; series mostly up to 46 µM
# Procedure, shortened: as §2
# [8] = tested on: MKL-1; assay: as above; settings: MCC and control cell lines, CellTiter-Glo viability, 72 h; series mostly up to 46 µM
# Procedure, shortened: as §2
# [9] = tested on: MKL-2; assay: as above; settings: MCC and control cell lines, CellTiter-Glo viability, 72 h; series mostly up to 46 µM
# Procedure, shortened: as §2
# [10] = tested on: NIH3T3; assay: as above; settings: MCC and control cell lines, CellTiter-Glo viability, 72 h; at 44.8 µM (top of the series) unless noted
# Procedure, shortened: as §2
# [11] = tested on: UISO; assay: as above; settings: MCC and control cell lines, CellTiter-Glo viability, 72 h; series mostly up to 46 µM
# Procedure, shortened: as §2
# [12] = tested on: WaGa; assay: as above; settings: MCC and control cell lines, CellTiter-Glo viability, 72 h; series mostly up to 46 µM
# Procedure, shortened: as §2
# [13] = tested on: C33A; assay: Primary qHTS to identify gynecologic anti-cancer compounds using libraries of approved drugs and bioactive compounds (AID 1345084); settings: Gynecologic cancer cell panel viability, ATPlite luminescence, 48 h; series mostly up to 57.5 µM; also: nearly all actives have a fitted effect of over 55% in size
# Procedure, shortened: (§3)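 In this quantitative HTS, cell killing is estimated from loss of ATP-dependent luciferase light. Cells see five compound concentrations over a 48 h exposure.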
# [14] = tested on: CASKI; assay: as above; settings: Gynecologic cancer cell panel viability, ATPlite luminescence, 48 h; series mostly up to 57.5 µM
# Procedure, shortened: as §3
# [15] = tested on: Es-2; assay: as above; settings: Gynecologic cancer cell panel viability, ATPlite luminescence, 48 h; series mostly up to 57.5 µM
# Procedure, shortened: as §3
# [16] = tested on: HeLa; assay: as above; settings: Gynecologic cancer cell panel viability, ATPlite luminescence, 48 h; series mostly up to 57.5 µM
# Procedure, shortened: as §3
# [17] = tested on: Hek293T; assay: as above; settings: Gynecologic cancer cell panel viability, ATPlite luminescence, 48 h, control line for the selectivity index; series mostly up to 57.5 µM
# Procedure, shortened: as §3
# [18] = tested on: JEG-3; assay: as above; settings: Gynecologic cancer cell panel viability, ATPlite luminescence, 48 h; series mostly up to 57.5 µM
# Procedure, shortened: as §3
# [19] = tested on: CAOV3; assay: as above; settings: Gynecologic cancer cell panel viability, ATPlite luminescence, 48 h; series mostly up to 57.5 µM
# Procedure, shortened: as §3
# [20] = tested on: HEK293T; assay: qHTS assay to identify novel small-molecules to repurpose for Merkel cell carcinoma treatment (AID 1296009); settings: MCC and control cell lines, CellTiter-Glo viability, 72 h; at 44.8 µM (top of the series) unless noted; also: nearly all actives have a fitted effect of over 60% in size; also: potency is read from the fitted curve at half-maximal effect
# Procedure, shortened: as §2
compound,measurement,setting,value
CC(C)(C)c1cc(NC(=O)Nc2ccc(-c3cn4c(n3)sc3cc(OCCN5CCOCC5)ccc34)cc2)no1,Potency,[1],1.18 µM (active) and 5.8 µM (active)
same,outcome,[2],inactive
same,max response,[3],4.76% and -14.7%
same,max response,[4],-25.4%
same,outcome,[4],inactive
same,Potency,[5],inactive
same,Potency,[6],inactive
same,Potency,[7],inactive
same,Potency,[8],inactive
same,Potency,[9],inactive
same,outcome,[10],inactive
same,Potency,[11],inactive
same,Potency,[12],inactive
same,Potency,[13],inactive
same,Potency,[14],inactive
same,Potency,[15],inactive
same,Potency,[16],inactive
same,Potency,[17],inactive
same,Potency,[18],inactive
COc1ccc(-n2nc(C(N)=O)c3c2C(=O)N(c2ccc(N4CCCCC4=O)cc2)CC3)cc1,max response,[1],2.24%
same,max response,[2],-4.25%
same,outcome,[2],inactive
same,max response,[3],6.22% and -0.472%
same,max response,[4],-1.07% and 4.24%
same,Potency,[5],inactive
same,Potency,[6],inactive
same,Potency,[7],inactive
same,Potency,[8],inactive
same,Potency,[9],inactive
same,Potency,[11],inactive
same,Potency,[12],inactive
same,Potency,[13],inactive
same,Potency,[19],inactive
same,Potency,[14],inactive
same,Potency,[15],inactive
same,Potency,[16],inactive
same,Potency,[17],inactive
same,Potency,[18],inactive
N#CCNC(=O)c1ccc(-c2ccnc(Nc3ccc(N4CCOCC4)cc3)n2)cc1,Potency,[1],18.7 µM (active) and 23.1 µM (active)
same,Potency,[2],13 µM (active)
same,max response,[2],-43.7%
same,Potency,[3],11.8 µM (active) and 18.4 µM (active)
same,Potency,[4],5.26 µM (active) and 4.11 µM (active)
same,Potency,[11],14.8 µM (active)
same,Potency,[13],inactive
same,Potency,[14],inactive
same,Potency,[16],inactive
Cc1c(NC(=O)OC[C@@H]2COCCN2)cn2ncnc(Nc3ccc4c(cnn4Cc4cccc(F)c4)c3)c12,Potency,[1],14.8 µM (active) and 23.1 µM (active)
same,Potency,[2],4.69 µM (active) and 2.91 µM (active)
same,max response,[3],-29.5%
same,Potency,[4],20.9 µM (active)
same,max response,[4],3.43%
same,Potency,[6],inactive
same,Potency,[7],inactive
same,Potency,[8],inactive
same,Potency,[12],inactive
same,Potency,[13],inactive
same,Potency,[15],inactive
same,Potency,[16],inactive
same,Potency,[17],inactive
same,Potency,[18],inactive
Clc1ccc2ncc(-c3cccc(NC4CNC4)n3)n2c1,Potency,[1],18.7 µM (active)
same,outcome,[1],inactive
same,outcome,[2],inactive
same,outcome,[3],inactive
same,outcome,[4],inactive
same,Potency,[5],inactive
same,outcome,[20],inactive
same,Potency,[6],inactive
same,Potency,[7],inactive
same,Potency,[9],inactive
same,outcome,[10],inactive
same,Potency,[13],inactive
same,Potency,[14],inactive
same,Potency,[15],inactive
same,Potency,[16],inactive
same,Potency,[17],inactive
same,Potency,[18],inactive
CCNC(=O)Nc1ccc2ncc(Nc3ccc(C)cc3)nc2n1,max response,[1],1.18% and 1.8%
same,max response,[2],-7.35% and 2.38%
same,max response,[3],-0.0839%
same,outcome,[3],inactive
same,max response,[4],4.76% and -10.1%
same,Potency,[6],inactive
same,Potency,[13],inactive
same,Potency,[19],inactive
same,Potency,[14],inactive
same,Potency,[15],inactive
same,Potency,[16],inactive
same,Potency,[17],inactive
same,Potency,[18],inactive
CCCn1c(=O)c2[nH]c(-c3cnn(Cc4cccc(C(F)(F)F)c4)c3)nc2n(CC)c1=O,outcome,[1],inactive
same,max response,[2],-0.725%
same,outcome,[2],inactive
same,max response,[3],0.919%
same,outcome,[3],inactive
same,max response,[4],1.05%
same,outcome,[4],inactive
same,Potency,[5],inactive
same,outcome,[20],inactive
same,Potency,[6],inactive
same,Potency,[7],inactive
same,Potency,[8],inactive
same,Potency,[9],inactive
same,outcome,[10],inactive
same,Potency,[11],inactive
same,Potency,[12],inactive
same,Potency,[13],inactive
same,Potency,[19],inactive
same,Potency,[14],inactive
same,Potency,[15],inactive
same,Potency,[16],inactive
same,Potency,[17],inactive
same,Potency,[18],inactive
O=C1CCC[C@@H]2[C@H]3CCC[N+]4([O-])CCC[C@@H](CN12)[C@@H]34 (stereo partly specified),max response,[1],0.171%
same,max response,[2],2.01%
same,outcome,[2],inactive
same,max response,[3],-0.364% and 8.14%
same,max response,[4],-2.91%
same,outcome,[4],inactive
same,Potency,[5],inactive
same,Potency,[6],inactive
same,Potency,[8],inactive
same,Potency,[9],inactive
same,outcome,[10],inactive
same,Potency,[11],inactive
same,Potency,[12],inactive
same,Potency,[13],inactive
same,Potency,[14],inactive
same,Potency,[15],inactive
same,Potency,[16],inactive
same,Potency,[17],inactive
same,Potency,[18],inactive
Clc1cccc(-c2nnnn2Cc2cccnc2)c1Cl,Potency,[1],26.4 µM (active)
same,max response,[1],-0.348%
same,max response,[2],3% and -9.84%
same,outcome,[3],inactive
same,max response,[4],-9.84% and -14.4%
same,Potency,[6],inactive
same,Potency,[7],inactive
same,Potency,[8],inactive
same,Potency,[9],inactive
same,Potency,[11],inactive
same,Potency,[12],inactive
same,Potency,[13],inactive
same,Potency,[14],inactive
same,Potency,[15],inactive
same,Potency,[16],inactive
same,Potency,[17],inactive
same,Potency,[18],inactive
C[C@]12CC[C@H](O)CC1=CCC1C2CC[C@]2(C)C(n3cnc4ccccc43)=CCC12 (stereo partly specified),Potency,[1],14.6 µM (active)
same,max response,[1],-24.7%
same,max response,[2],2.2%
same,max response,[3],0.714%
same,max response,[4],3.78% and -16%
same,Potency,[6],inactive
same,Potency,[7],inactive
same,Potency,[8],inactive
same,Potency,[11],inactive
same,Potency,[12],inactive
same,Potency,[13],inactive
same,Potency,[14],inactive
same,Potency,[15],inactive
same,Potency,[16],inactive
same,Potency,[17],inactive
same,Potency,[18],inactive
